Source: PubChem BioAssay
Activity calls are given as the source filed them.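 How the source made its calls, unless noted: active means viability at or under a set limit in both replicates, limit being median viability minus 3 SD (cut at about 48% in these data, passing the limit was not always enough); inconclusive means at or under the limit in just one replicate; inactive means at or above the limit in both replicates.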

Columns and labels:
[1] = reduced viability of SK-BR-3 breast cancer cells – cell-based, 24 h, human, pilot screen (AID 572;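 active means viability at or below 10% of carrier control in both of two separate runs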;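 further: compound exposure lasted between 18 and 24 h rather than exactly 24 h; 100% = carrier-treated control wells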); settings: SK-BR-3 viability, CellTiter-Glo luminescence, at 10 µM, stronger effect = lower value
[2] = HUVEC growth inhibition – cell-based, human, primary screen (AID 575;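 active means viability at or below 30% in both replicate assays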;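 further: 100% = median of untreated cell wells with 0.1% DMSO on each plate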); settings: HUVEC proliferation, CellTiter-Glo luminescence, 72 h; at 10 µM; stronger effect = lower value
[3] = H69AR cell proliferation blockers – human, duplicate replicates, primary screen (AID 580); settings: H69AR lung tumor cells viability, ATP luminescence, 72 h; at 10 µM; stronger effect = lower value;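 further: 100% = mean luminescence of untreated wells and 0% = no signal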
[4] = MRP1 drug-resistance reversers in H69AR cells – cell-based, doxorubicin co-treatment, pilot screen (AID 601;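 active means viability loss from added drug above about 55%, and viability with drug at most 40%, in both replicates, limit read from the data, passing the limit was not always enough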); settings: CellTiter-Glo, 72 h, at 10 µM; for differential viability (reversal): stronger effect = higher value
[5] = yeast transport mutant growth inhibition pilot in 384-well plates, post-Golgi transport modulator project (AID 636; in the data active means inhibition above about 31%); settings: absorbance 615 nm, about 18 h, stronger effect = higher value
[6] = growth suppression of yeast trafficking mutant, preliminary HTS, modulators of trafficking downstream of Golgi apparatus project, 1536-format plate, OD 615 nm (AID 637; in the data active means inhibition above about 30%); settings: yeast transport mutant growth, absorbance 615 nm, 18 h; stronger effect = higher value
[7] = H69AR cells + 2 uM doxorubicin, measured here: viability with 2 uM doxorubicin, stronger effect = lower value
[8] = H69AR cells, compound alone cytotoxicity

Row | SMILES | viability [1] | viability [2] | viability [3] | differential viability (reversal) ([4]; H69AR cells + 2 uM doxorubicin) | viability [4, 7] [%] | viability [4, 8] [%] | inhibition [5] | inhibition [6]
1 | CC(=O)C1=C(NC(=O)c2ccccc2F)C[C@@H]2[C@H]1C2(C)C | 90% (inactive) | 99.2% (inactive) | 91.3% (inactive) | 1.76% (inactive) | 89.5 | 91.3 | -10.7% (inactive) | -3.55% (inactive)
2 | CCCC(=O)Nc1nnc(CC(=O)N2CCCC2)s1 | 90% (inactive) | 113% (inactive) | 96.9% (inactive) | 7.37% (inactive) | 89.5 | 96.9 | -9.73% (inactive) | -5.27% (inactive)
3 | Cc1cc(C)cc(-n2nnc(C(=O)NCc3ccc4c(c3)OCO4)c2N)c1 | 106% (inactive) | 88.5% (inactive) | 97.7% (inactive) | -6.51% (inactive) | 104 | 97.7 | -5.19% (inactive) | 0% (inactive)
4 | CCOC(=O)c1c(N)c(C#N)nn1-c1ccccc1C(=O)OC | 96% (inactive) | 109% (inactive) | 92.3% (inactive) | 6.05% (inactive) | 86.2 | 92.3 | -5.87% (inactive) | 0.73% (inactive)
5 | CCCc1ccccc1OCCNC(C)=O | 103% (inactive) | 99.5% (inactive) | 102% (inactive) | 11.2% (inactive) | 90.4 | 102 | -3.87% (inactive) | 0% (inactive)
6 | CC(=O)c1ccccc1OCCn1nnc(-c2ccc(C)cc2)n1 | 108% (inactive) | 83.6% (inactive) | 80.1% (inactive) | 5.44% (inactive) | 74.6 | 80.1 | -8.9% (inactive) | 2.1% (inactive)
7 | O=C(COC(=O)c1cnccn1)Nc1ccc2c(c1)OCO2 | 130% (inactive) | 82% (inactive) | 91.6% (inactive) | 2.88% (inactive) | 88.7 | 91.6 | 0.65% (inactive) | 2.46% (inactive)
8 | O=C(O)CCN(CCC(=O)O)c1nnc(SCc2ccccc2)s1 | 91% (inactive) | 107% (inactive) | 93.6% (inactive) | 7.11% (inactive) | 86.5 | 93.6 | -6.16% (inactive) | -3.55% (inactive)
9 | Cc1cc2c(c(=O)n1C)C(Cc1ccccc1)C(C#N)=C(N)O2 (centres undefined) | 95% (inactive) | 109% (inactive) | 95.1% (inactive) | 9.48% (inactive) | 85.6 | 95.1 | -5.54% (inactive) | 2.55% (inactive)
10 | CCCCN1C[C@H](O)[C@@H](O)[C@H](O)[C@H]1CO | 123% (inactive) | 88.9% (inactive) | 96.5% (inactive) | -3.9% (inactive) | 100 | 96.5 | 1.82% (inactive) | 27% (inactive)
11 | CCN(CCO)C(=O)CC(c1ccccc1)c1cc(Br)ccc1O (centres undefined) | 101% (inactive) | 101% (inactive) | 93.8% (inactive) | -3.22% (inactive) | 97 | 93.8 | -2.3% (inactive) | -3.09% (inactive)
12 | CC(C)N(Cc1nc(-c2ccccc2)no1)C(=O)CCCN1C(=O)c2ccccc2C1=O | 104% (inactive) | 112% (inactive) | 97.9% (inactive) | 15.7% (inactive) | 82.2 | 97.9 | -3.12% (inactive) | 0.98% (inactive)
13 | CC1CC(C)CN(CC(=O)Nc2ccc(S(N)(=O)=O)cc2)C1 (centres undefined) | 96% (inactive) | 96.9% (inactive) | 84.9% (inactive) | 2.1% (inactive) | 82.8 | 84.9 | 3.29% (inactive) | -2.58% (inactive)
14 | O=C(NC1CCS(=O)(=O)C1)OC1CCCCC1 (centres undefined) | 75% (inactive) | 111% (inactive) | 93.4% (inactive) | -10.9% (inactive) | 104 | 93.4 | -0.82% (inactive) | 1.82% (inactive)
15 | O=C1c2ccccc2C(=O)N1CCN1CCCCC1 | 98% (inactive) | 129% (inactive) | 103% (inactive) | 4.01% (inactive) | 99.4 | 103 | 3.38% (inactive) | -1.64% (inactive)
16 | CCc1ccccc1OCCCCN1CCCC1 | 124% (inactive) | 82% (inactive) | 89.1% (inactive) | 10.8% (inactive) | 78.2 | 89.1 | -5.06% (inactive) | -1.97% (inactive)
17 | Cc1cc(C(=O)Nc2cccnc2)no1 | 99% (inactive) | 101% (inactive) | 98.3% (inactive) | 0.295% (inactive) | 98 | 98.3 | 3.78% (inactive) | -2.18% (inactive)
18 | COc1ccc(NS(=O)(=O)c2ccc(N)cc2)nn1 | 91% (inactive) | 100% (inactive) | 104% (inactive) | 8.44% (inactive) | 95.3 | 104 | -0.78% (inactive) | 0% (inactive)
19 | Cc1cc(C)n(-c2nc3sc4c(c3c3nnc(SC(C)C)n23)CC(C)(C)OC4)n1 | 96% (inactive) | 96.6% (inactive) | 84.4% (inactive) | 2.36% (inactive) | 82 | 84.4 | 1.23% (inactive) | 17.6% (inactive)
20 | Cc1cc2ccccc2c(=O)n1CC(=O)N(C)c1ccc(F)cc1 | 102% (inactive) | 84.2% (inactive) | 102% (inactive) | 2.95% (inactive) | 98.9 | 102 | -2.3% (inactive) | -2.73% (inactive)
21 | COc1cccc(S(=O)(=O)Nc2ccc(C(=O)N3CCN(C(=O)c4ccco4)CC3)cc2)c1 | 85% (inactive) | 104% (inactive) | 86.3% (inactive) | 14.7% (inactive) | 71.5 | 86.3 | -2.19% (inactive) | -0.97% (inactive)
22 | Cc1cnc(C(=O)Nc2nnc(C(C)C)s2)cn1 | 113% (inactive) | 113% (inactive) | 87.4% (inactive) | 6.11% (inactive) | 81.2 | 87.4 | -0.26% (inactive) | -1.97% (inactive)
23 | Cc1ccc(C)c(CSc2nnc(CCN)o2)c1 | 101% (inactive) | 41.5% (inactive) | 71.2% (inactive) | -20.6% (inactive) | 91.8 | 71.2 | -7.67% (inactive) | 5.45% (inactive)
